Screening results (PubChem BioAssay)
An excerpt weighted towards active compounds, which were near 19% of everything screened.
TDP1 cell CPT: growth inhibition of DT40 Tdp1-/-;hTDP1 cells with camptothecin (screen for TDP1 inhibitors); chicken DT40 Tdp1-/-;hTDP1 cells + 20 nM CPT, ATP luminescence, 48 h; Potency, µM (series often up to 46.2 µM), usual class: inhibitors; AID 686979; actives 12% (n = 420,000); further: nearly all actives have a fitted effect of over 55% in size
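Chicken DT40 Tdp1-/- cells complemented with human TDP1, 400 cells/well, exposed to compounds plus 20 nM camptothecin for at least 48 h at 37 C; viability read as ATP content by CellTiter-Glo luminescence.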
TDP1 cell noCPT: qHTS for Inhibitors of human tyrosyl-DNA phosphodiesterase 1 (TDP1): qHTS in cells in absence of CPT | DT40 Tdp1-/- hTDP1 cells, no CPT, ATP luminescence, 48 h | Potency, µM (doses to about 46.2 µM), hits mostly inhibitors | actives 15% (n = 420,000); further: nearly all actives have a fitted effect of over 55% in size
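A cellular qHTS used chicken DT40 cells lacking endogenous Tdp1 but carrying stably transfected human TDP1. Compounds were applied without camptothecin, and cell growth kinetics were judged by ATP-dependent luminescence after ≥48 hr.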
HT1080NT lethal: kills 2HG-producing HT-1080-NT fibrosarcoma cells. Potency, µM (series often up to 46.1 µM), hits mostly cytotoxic. HT-1080-NT fibrosarcoma viability, CellTiter-Glo ATP luminescence, 48 h. actives 1.6% (n = 360,000);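 further: NT is the 2HG producing partner of a matched IDH1 knockdown line; nearly all actives have a fitted effect of over 55% in size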
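Toxicity toward the 2HG-producing NT line was scored as %Activity, normalised to DMSO and no-cell wells, from CellTiter-Glo luminescence after 48 hours' treatment.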
HT1080 IDH1KD tx: kills HT-1080 cells with IDH1 knockdown. Potency, µM (highest dose often 46.1 µM), most hits filed as cytotoxic. actives 2% (n = 360,000). HT-1080 IDH1 knockdown viability, ATP luminescence, 48 h. AID 686971
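Knockdown cells (IDH1KD HT-1080) received compounds 2 h after plating at 750 cells/well and were kept 48 h at 37 °C in 5% FBS RPMI. A CellTiter-Glo luminescence read gave % activity for curve fitting.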
IL1B secr inh: blocks inflammasome-driven IL-1 beta release. THP-1 LPS/ATP IL-1B secretion, AlphaLISA, 16 h; active compounds read low. activity change, % at 57.5 µM. actives 4.7% (n = 360,000); in the data active means activity change below about -50%; inconclusive means mostly about -30% to -49%
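Secreted IL-1B measured by AlphaLISA bead assay after 16 h compound exposure of THP-1 cells; compounds (final up to 57.5 uM) added 1 h before LPS (250 ng/mL) and ATP (1.25 mM) stimulation; lower signal means less secretion.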
Numbers stand for hits; . = inactive; ? = inconclusive; / = not tested or not shown; ! = not confirmed by another sample. Unless noted, the call rests on the fitted dose curve; in most records, active means well fitted curve in the direction sought with a large enough effect; inconclusive means small, poorly fitted or top-dose-only effect, or another doubt; inactive means no such curve, though single readings can be large; an effect the other way counts as inactive or inconclusive.

SMILES | TDP1 cell CPT | TDP1 cell noCPT | HT1080NT lethal | HT1080 IDH1KD tx | IL1B secr inh
CCCCc1cc(=O)oc2cc(C)c3c(C)coc3c12 | 15µM | ? | / | / | /
N#C/C(=C(/O)c1ccc([N+](=O)[O-])o1)c1nc2ccccc2[nH]1 | 12µM | 18µM | . | . | .
CCOC(=O)c1cc(-c2ccc(OC)cc2)n(CCC(=O)NC2CCN(Cc3ccccc3)CC2)c1C | ? | 20.6µM | . | . | .
COc1ccc(C(=O)COC(=O)/C=C/c2ccccc2)c(OC)c1 | . | . | . | . | .
COc1ccc(CN2CCNC(=O)C2CC(=O)NCc2cn3ccc(C)cc3n2)c(OC)c1 (configuration not stated) | . | . | . | . | .
COc1ccc(-c2noc(C3CCCN(C(=O)c4ccccc4C)C3)n2)cc1 (configuration not stated) | 16µM | 12µM | . | . | ?
CN1CCN(c2ncncc2-c2ccccc2C(F)(F)F)CC1 | . | . | / | / | /
CC1(C)Cc2cccc(OCC(=O)Nc3ccc(S(N)(=O)=O)cc3)c2O1 | . | . | . | . | .
CCOc1ccc(-n2c(SCC(=O)NCc3ccco3)nnc2-c2c[nH]c3ccccc23)cc1 | ? | 13µM | . | . | .
COc1ccc(/C=C/C(=O)NNC(=O)c2cc(C)oc2C)cc1 | . | . | . | . | -58
COc1ccc(Cl)cc1C(Nc1cccnc1)c1ccc2cccnc2c1O (configuration not stated) | ? | ? | ? | 10µM | -66
Cn1c(/C(C#N)=C/c2cccc(O)c2)nc2ccccc21 | 21µM | ? | . | . | -62
CCOC(=O)c1ccc(NC(=O)C(CC)Sc2nnc3c4ccccc4n(C)c3n2)cc1 (configuration not stated) | 16.4µM | 18.4µM | / | / | /
C[C@@H]1CN([C@@H](C)CO)C(=O)CCCn2nncc2CO[C@@H]1CN(C)C(=O)Nc1ccccc1C(F)(F)F | . | . | . | . | .
CCOC(=O)C1CCCN(C(=O)c2ccc3nc(-c4cccc(OC)c4)oc3c2)C1 (configuration not stated) | 3.26µM | 2.91µM | ? | 6.51µM | .
COc1cc2c(-c3cc(Br)ccc3O)nc3c(c(C)nn3-c3ccccc3)c2cc1OC | ? | . | / | / | /
COc1ccccc1OCC(=O)N/N=C/c1cccc2cccnc12 | ? | 21µM | . | . | .
O=C(c1ccco1)N1CCN(c2ncnc3c(-c4ccc(Cl)cc4)nsc23)CC1 | . | . | . | . | .
COc1ccc(-c2c(C#N)c(SCC(=O)Nc3ccc(C)c(C)c3)nc(C)c2C(=O)Nc2ccc(Cl)cc2)cc1 | . | . | / | / | /
CCOC(=O)C1=CCC2c3c(c4ccccc4n3C)C(=O)C1N2C(=O)OC(C)(C)C (configuration not stated) | ? | ? | . | . | .
Cc1cccc(C)c1OC(=O)CSc1nnc(CNC(=O)c2ccccc2)o1 | . | . | / | / | /
COC(=O)c1c(NC(=O)CN(C)CC(=O)Nc2ccc(C)cc2)sc2c1CCC(C)C2 (configuration not stated) | ? | ? | . | . | .
CN1CCN(c2ccccc2NC(=O)C(Cc2ccccc2)n2cccc2)CC1 (configuration not stated) | 26µM | ? | . | . | .
Cc1cccc(C)c1NC(=O)CCCSc1nnc(-c2ccc(Cl)cc2)n1-c1ccccc1 | 23µM | 16µM | . | ? | .
Cc1ccc2c(c1)C(=O)N1[C@H]3c4cc(Br)ccc4OC[C@@H]3[C@H](c3ccccc3)[C@]1(C)C(=O)N2 | 23.1µM | 23.1µM | ? | ? | .
SMILES | TDP1 cell CPT | TDP1 cell noCPT | HT1080NT lethal | HT1080 IDH1KD tx | IL1B secr inh
Cc1ccc(C(=O)Nc2cccc(N3C(=O)C4CCC(C)CC4C3=O)c2)cc1 (configuration not stated) | . | . | . | . | .
Oc1c(C(c2ccccc2)N2CCc3ccccc3C2)sc2ncnn12 (configuration not stated) | ? | ? | . | . | .
CCCN1CCC(NC(=O)Nc2cccc3ccccc23)CC1 | . | . | . | . | .
CCN(CC)S(=O)(=O)c1ccc(C)c(NC(=S)N2CCN(C/C=C/c3ccccc3)CC2)c1 | ? | 12µM | . | . | .
CCOc1ccccc1N1CCN(C2=C(NS(=O)(=O)c3cccs3)C(=O)c3ccccc3C2=O)CC1 | ? | 26µM | ? | ? | .
CCCCCCSc1ccc([C@@H]2[C@@H]3C(=O)N(CC)C(=O)[C@@H]3[C@]3(C(=O)OC)CCCCN23)cc1 | 18µM | 21µM | . | . | .
COc1ccc(NC(=O)CSc2nnc(NC(=O)Nc3ccccc3)s2)cc1OC | . | . | / | / | /
C/C(=N\NC(=O)c1c(Cl)cnn1C)c1ccc(NC(=O)c2ccncc2)cc1 | ? | 21µM | . | . | .
